# Laboratory results reported in PubChem BioAssay (NCATS).
# Records with an inconclusive call do not appear. A number with no mark means an inactive call. The source made the active and inactive calls. Calls follow the shape of the dose curve; as a rule, active = well fitted cell-killing curve with a large enough effect; inconclusive = small, poorly fitted or top-dose-only effect, or effect the other way; inactive = no such curve, though single readings can be large or run the other way.
# Assay: Viability qHTS for spleen associated tyrosine kinase inhibitor (SYKi) drug resistant MV4-11 cells (AID 1963824); also: nearly all actives have a fitted effect of over 35% in size
# Conditions: SYKi-resistant MV4-11 viability, CellTiter-Glo, 72 h; series mostly up to 45 µM
# In short: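 SYK-inhibitor-resistant MV4-11 AML cells were seeded at 500 per well onto compound and cultured 72 hours (37 °C, 5% CO2). CellTiter-Glo was then added, and after 10 min at room temperature, luminescence gave viability.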
# Potency is read from the fitted curve at half-maximal effect.
Compound,Potency,"viability, % of control"
CC1(C)C2CC[C@]3(C)C(C(=O)C=C4[C@H]5C[C@@](C)(C(=O)O)CC[C@]5(C)CC[C@]43C)[C@@]2(C)CC[C@@H]1O (some centres undefined),inactive,
O=C(CCc1ccccc1)c1c(O)c([C@@H]2O[C@H](CO)[C@@H](O)[C@H](O)[C@H]2O)c(O)c([C@@H]2O[C@H](CO)[C@@H](O)[C@H](O)[C@H]2O)c1O,inactive,
COc1ccc(CN2C(=O)C(=O)c3cc(S(=O)(=O)N4CCC[C@H]4COc4cccnc4)ccc32)cc1,inactive,
COc1cc(C(=O)OC[C@@]2(O)CO[C@@H](O[C@H]3[C@H](Oc4ccc(C(=O)O)cc4OC)O[C@H](CO)[C@@H](O)[C@@H]3O)[C@@H]2O)ccc1O,inactive,
CC1CCC2(C(=O)OC3OC(CO)C(O)C(O)C3O)CCC3(C(=O)O)C(=CCC4C5(C)CCC(OC6OC(C)C(O)C(O)C6O)C(C)(C)C5CCC43C)C2C1C (centres undefined),inactive,
O=S(=O)(NCc1cccc2ccccc12)c1cc(Cl)c(Oc2cccc(N3CCNCC3)c2)s1,4.61 µM (active),
COc1cc(C(=O)OC[C@@]2(O)CO[C@@H](O[C@H]3[C@H](Oc4ccc(O)cc4)O[C@H](CO)[C@@H](O)[C@@H]3O)[C@@H]2O)cc(OC)c1O,inactive,
CCCC(=O)C1CCN(c2ncnc3c2CN(C(=O)c2ccc(-c4ccccc4)cc2)CC3)CC1,20.6 µM (active),
CC(O)CO[C@@H]1O[C@H](CO)[C@@H](O)[C@H](O)[C@H]1O (some centres undefined),inactive,
CC/C(=C(\c1ccc(O)cc1)c1ccc(OCCNC)cc1)c1ccccc1,inactive,
COC(=O)C1(O)C(OC(C)=O)CCC2C3(CC(c4ccoc4)OC3=O)C(C)=CCC21C(=O)OC (centres undefined),inactive,
C=C1C(=O)O[C@@H]2/C=C(\C)CC/C=C(/C=O)[C@H](OC)[C@@H](OC(=O)C(C)C)[C@@H]12,2.55 µM (active),
CC(C)c1ccc(CO)cc1O[C@@H]1O[C@H](CO)[C@@H](O)[C@H](O)[C@H]1O,inactive,
CC1(C)CC[C@]23CO[C@@]4(CCC5[C@@]6(C)CC[C@H](O[C@@H]7OC[C@H](O[C@@H]8O[C@H](CO)[C@@H](O)[C@H](O)[C@H]8O[C@@H]8OC[C@@H](O)[C@H](O)[C@H]8O)[C@H](O)[C@H]7O[C@@H]7O[C@H](CO)[C@@H](O)[C@H](O)[C@H]7O)[C@@](C)(CO)C6CC[C@@]5(C)[C@]4(C)C[C@H]2O)[C@@H]3C1 (some centres undefined),3.9 µM (active),
CCC(C)CNCC(=O)N1CCC2SC=CC2C1COc1cccc(C)c1 (centres undefined),10.3 µM (active),
Cc1cc(-c2cnc(N)c3c(-c4ccc5scnc5c4)csc23)n(C)n1,2.59 µM (active),
Cc1ccc(C2(COC(=O)C(C)C)CO2)c(OC(=O)C(C)C)c1 (centres undefined),2.02 µM (active),
C=C[C@H]1[C@H](O[C@@H]2O[C@H](CO[C@@H]3OC[C@](O)(CO)[C@H]3O)[C@@H](O)[C@H](O)[C@H]2O)OC=C2C(=O)OCC[C@H]21,inactive,
O=C(C[C@@H]1C(C(=O)O)=CO[C@@H](O[C@@H]2O[C@H](CO)[C@@H](O)[C@H](O)[C@H]2O)/C1=C\CO)OCCc1ccc(O)c(O)c1,inactive,
O=C(/C=C/c1ccc(O)cc1)OCC1=C[C@@H](O)[C@@H]2C=CO[C@@H](O[C@@H]3O[C@H](CO)[C@@H](O)[C@H](O)[C@H]3O)[C@H]12,inactive,

Compound,Potency,"viability, % of control"
CC1(C)CC[C@]2(C(=O)O[C@@H]3O[C@H](CO)[C@@H](O)[C@H](O)[C@H]3O)CC[C@]3(C)C(=CCC4[C@@]5(C)CC[C@H](O[C@@H]6O[C@H](C(=O)O)[C@@H](O[C@@H]7O[C@H](CO)[C@@H](O)[C@H](O)[C@H]7O)[C@H](O)[C@H]6O)C(C)(C)C5CC[C@]43C)C2C1 (some centres undefined),,88% [at 9.25 µM]
CC1(C)CCC2(CC1)N[C@@H](C(=O)N[C@@H]1CC[C@@H](C(N)=O)OC1)[C@H](c1ccnc(Cl)c1F)[C@]21C(=O)Nc2cc(Cl)ccc21,5.68 µM (active),
Oc1ccc2c(c1)OCC1(O)Cc3cc(O)c(O)cc3C21 (centres undefined),3.66 µM (active),
O=C(Nc1cccc(C(F)(F)F)c1)c1ccccc1NCc1ccncc1,9.2 µM (active),
COc1ccc(/C=C\C(=O)O)c(O[C@@H]2O[C@H](CO)[C@@H](O)[C@H](O)[C@H]2O)c1,inactive,
COc1cc2occc2c(O[C@@H]2O[C@H](CO)[C@@H](O)[C@H](O)[C@H]2O)c1CCC(=O)O,inactive,
CC1(CO)CCCC2(C)C1C(OC(=O)c1ccccc1)C=C1C(=O)OCC12O (centres undefined),1.61 µM (active),
Cc1cc(C(=O)N2Cc3cnn(C)c3Nc3ccccc32)ccc1CNC(=O)N1CCN(Cc2cc(O)cc(O)c2)CC1,inactive,
COc1c(F)cccc1C(=O)N1C[C@@H](C)CC[C@H]1CNc1ccc(Br)cn1,9.2 µM (active),
COc1ccccc1OCCNCC(O)CCOc1cccc2[nH]c3ccccc3c12 (centres undefined),9.2 µM (active),
COc1ccccc1-c1cc(Nc2cccc(CS(N)(=O)=O)c2)ncn1,8.2 µM (active),
CC1(C)CC2C(O)C3=C(CC(C)(O)C2C1)C(=O)OC3O (centres undefined),inactive,
O=C(O)c1ccnc(-c2cc(C(=O)NCCc3ccccc3)ccn2)c1,inactive,
CC(C)C(CO)Nc1nc(Nc2cc(N)cc(Cl)c2)c2ncn(C(C)C)c2n1 (centres undefined),0.82 µM (active),
CC(C)(C(=O)NCC(F)(F)C(F)(F)F)C(=O)NC1C(=O)Nc2ccccc2-c2ccccc21 (centres undefined),13 µM (active),
C[C@@H]1CC[C@]2(C(=O)O[C@@H]3O[C@H](CO[C@@H]4O[C@H](CO)[C@@H](O[C@@H]5O[C@@H](C)[C@H](O)[C@@H](O)[C@H]5O)[C@H](O)[C@H]4O)[C@@H](O)[C@H](O)[C@H]3O)CC[C@]3(C)C(=CCC4[C@@]5(C)C[C@@H](O)[C@H](O)[C@@](C)(CO)C5CC[C@]43C)C2[C@H]1C (some centres undefined),,113% [at 9.25 µM]
C=C1CC[C@@H]2[C@@](C)(CO[C@@H]3O[C@H](CO)C(O)[C@H](O)C3O)[C@H](O)CC[C@@]2(C)[C@@H]1CC/C(C)=C/CO (some centres undefined),,101% [at 9.25 µM]
CN1C/C=C/CCOc2cccc(c2)-c2ccnc(n2)Nc2cccc(c2)C1,0.206 µM (active),
COc1cc(/C=C/C(=O)OC[C@H]2O[C@@](CO)(O[C@H]3O[C@H](CO)[C@@H](O)[C@H](O)[C@H]3O)[C@@H](OC(=O)/C=C/c3ccc(O)c(OC)c3)[C@@H]2O)ccc1O,inactive,
